In PMC7862700, “An all-to-all approach to the identification of sequence-specific readers for epigenetic DNA modifications on cytosine” one finds binding signal data, which are given here for one sequence.

Holding throughout (assay): DAPPL (digital affinity profiling via proximity ligation, sequencing); 10 mM Tris-HCl pH 7.5, 50 mM NaCl, 1 mM DTT, 4% glycerol, room temperature, 30 min; GST-TFs on glutathione beads, 16-mer random dsDNA library, 0.1% formaldehyde crosslink after washing; high values mean tight binding
What all share (details): protein: recombinant; tags: N-terminal GST; dsDNA, one strand shown

In one test the target is T1, ELK1 (Homo sapiens, UniProt P19419 1-428).
T1 sequence: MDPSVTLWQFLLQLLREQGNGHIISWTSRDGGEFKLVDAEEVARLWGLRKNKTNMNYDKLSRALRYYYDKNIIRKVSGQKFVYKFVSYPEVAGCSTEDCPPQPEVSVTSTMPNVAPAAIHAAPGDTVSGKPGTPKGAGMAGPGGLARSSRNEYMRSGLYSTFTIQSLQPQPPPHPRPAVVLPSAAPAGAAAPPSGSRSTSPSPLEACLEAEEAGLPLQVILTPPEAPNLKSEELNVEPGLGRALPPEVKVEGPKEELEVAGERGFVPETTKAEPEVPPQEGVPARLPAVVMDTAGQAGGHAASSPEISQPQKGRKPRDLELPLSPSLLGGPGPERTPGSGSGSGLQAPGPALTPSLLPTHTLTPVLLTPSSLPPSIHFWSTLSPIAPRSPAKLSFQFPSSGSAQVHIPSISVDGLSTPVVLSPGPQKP
The method in brief: (§1)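 Sequencing on an Illumina NextSeq500 followed washing, crosslinking with 0.1% formaldehyde, proximity ligation (BsaI/T4 ligase, 1 h, 37 °C) and PCR amplification of pools that had been incubated for 30 min at room temperature with 200 nmole of a random double-stranded 16-mer DNA library in Tris/NaCl/DTT/glycerol buffer. Each pool held DNA-barcoded human transcription factors, expressed in yeast as GST fusions and captured on glutathione beads, plus a tag-only sample. Binding signal is a hexamer's read frequency for a factor divided by its frequency in the tag-only sample.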

Another test deals with T2, GABPA (Homo sapiens, UniProt Q06546 1-454).
T2 sequence: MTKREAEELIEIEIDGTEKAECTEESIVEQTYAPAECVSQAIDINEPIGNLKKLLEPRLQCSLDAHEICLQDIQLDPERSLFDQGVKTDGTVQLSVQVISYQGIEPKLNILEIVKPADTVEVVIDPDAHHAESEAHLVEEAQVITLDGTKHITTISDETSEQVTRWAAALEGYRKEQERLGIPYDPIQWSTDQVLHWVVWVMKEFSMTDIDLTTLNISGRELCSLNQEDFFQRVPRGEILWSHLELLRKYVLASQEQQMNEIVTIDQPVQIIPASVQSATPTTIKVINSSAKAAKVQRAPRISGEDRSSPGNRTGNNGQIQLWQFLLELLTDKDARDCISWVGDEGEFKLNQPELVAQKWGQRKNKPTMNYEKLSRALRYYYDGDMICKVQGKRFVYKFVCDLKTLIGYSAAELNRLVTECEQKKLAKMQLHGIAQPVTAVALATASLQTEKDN
The procedure, abridged:
as §1

The target of the next test is T3, ERG (Homo sapiens, UniProt P11308 1-479).
T3 sequence: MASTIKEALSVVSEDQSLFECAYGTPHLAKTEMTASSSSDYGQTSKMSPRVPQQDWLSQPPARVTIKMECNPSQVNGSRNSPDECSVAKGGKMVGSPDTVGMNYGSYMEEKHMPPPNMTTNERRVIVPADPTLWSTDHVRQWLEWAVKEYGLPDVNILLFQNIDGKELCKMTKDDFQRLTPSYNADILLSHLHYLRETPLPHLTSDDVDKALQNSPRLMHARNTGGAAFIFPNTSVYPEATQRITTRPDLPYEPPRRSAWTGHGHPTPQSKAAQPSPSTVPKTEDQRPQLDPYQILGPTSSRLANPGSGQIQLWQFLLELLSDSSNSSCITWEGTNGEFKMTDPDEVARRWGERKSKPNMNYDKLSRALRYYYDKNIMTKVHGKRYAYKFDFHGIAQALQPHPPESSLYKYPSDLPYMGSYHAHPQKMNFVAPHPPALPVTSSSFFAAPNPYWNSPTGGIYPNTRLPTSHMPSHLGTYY
The method in brief: as §1

The target in a further test is ELF1 (Homo sapiens, UniProt P32519 1-619). The method in brief: as §1
Chain of ELF1 (P32519 whole entry): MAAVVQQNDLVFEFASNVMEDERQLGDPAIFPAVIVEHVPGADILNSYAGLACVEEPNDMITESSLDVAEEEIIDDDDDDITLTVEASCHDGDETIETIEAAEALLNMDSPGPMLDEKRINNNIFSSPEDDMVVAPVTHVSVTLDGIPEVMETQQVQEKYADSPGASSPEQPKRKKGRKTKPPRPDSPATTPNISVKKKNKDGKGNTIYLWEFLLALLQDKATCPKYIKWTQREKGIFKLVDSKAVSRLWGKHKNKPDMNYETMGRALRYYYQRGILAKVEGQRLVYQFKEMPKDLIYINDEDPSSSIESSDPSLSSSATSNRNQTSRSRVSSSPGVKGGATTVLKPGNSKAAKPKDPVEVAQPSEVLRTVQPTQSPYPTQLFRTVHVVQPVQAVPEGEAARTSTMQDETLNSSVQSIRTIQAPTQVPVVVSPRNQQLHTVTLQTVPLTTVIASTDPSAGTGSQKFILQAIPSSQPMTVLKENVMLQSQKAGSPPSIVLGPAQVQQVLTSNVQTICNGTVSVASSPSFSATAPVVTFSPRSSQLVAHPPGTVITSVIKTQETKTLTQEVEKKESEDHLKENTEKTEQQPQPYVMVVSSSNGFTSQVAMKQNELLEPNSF
The target in a further test is T4, EHF (Homo sapiens, UniProt Q9NZC4 1-300).
T4 sequence: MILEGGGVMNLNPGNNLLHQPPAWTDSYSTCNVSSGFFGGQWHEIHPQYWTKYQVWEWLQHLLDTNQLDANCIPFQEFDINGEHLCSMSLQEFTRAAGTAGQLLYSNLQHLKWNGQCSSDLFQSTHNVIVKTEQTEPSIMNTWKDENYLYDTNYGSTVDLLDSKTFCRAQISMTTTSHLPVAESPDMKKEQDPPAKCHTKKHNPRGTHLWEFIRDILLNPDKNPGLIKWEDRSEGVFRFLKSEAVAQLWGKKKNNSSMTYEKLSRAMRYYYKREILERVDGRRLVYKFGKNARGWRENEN
The procedure, abridged: as §1

Another test deals with SPIB (Homo sapiens, UniProt Q01892 1-262). The procedure, abridged:
as §1

The target of a further test is T5, ELK3 (Homo sapiens, UniProt P41970 1-407).
T5 sequence: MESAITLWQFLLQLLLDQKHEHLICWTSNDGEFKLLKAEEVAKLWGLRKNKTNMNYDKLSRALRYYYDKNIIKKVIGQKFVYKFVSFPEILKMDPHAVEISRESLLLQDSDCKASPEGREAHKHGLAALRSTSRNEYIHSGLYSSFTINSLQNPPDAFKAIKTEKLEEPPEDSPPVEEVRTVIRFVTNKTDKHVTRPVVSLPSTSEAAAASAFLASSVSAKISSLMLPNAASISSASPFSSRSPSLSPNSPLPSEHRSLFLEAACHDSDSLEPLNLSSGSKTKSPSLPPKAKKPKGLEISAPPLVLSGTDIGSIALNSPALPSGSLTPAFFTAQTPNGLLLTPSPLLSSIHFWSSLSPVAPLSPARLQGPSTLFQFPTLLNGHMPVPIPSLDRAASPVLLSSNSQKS
The procedure, abridged: as §1

The target of the next test is T6, SPIC (Homo sapiens, UniProt Q8N5J4 1-248).
T6 sequence: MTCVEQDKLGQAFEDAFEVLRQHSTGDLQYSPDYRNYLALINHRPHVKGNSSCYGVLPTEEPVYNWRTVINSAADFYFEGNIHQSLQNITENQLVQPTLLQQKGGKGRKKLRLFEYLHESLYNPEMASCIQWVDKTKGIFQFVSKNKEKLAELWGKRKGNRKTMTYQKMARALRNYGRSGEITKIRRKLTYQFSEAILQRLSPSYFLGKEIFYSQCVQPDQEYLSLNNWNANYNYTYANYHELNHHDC
The procedure, abridged: as §1

Another test has as its target ELF4 (Homo sapiens, UniProt Q99607 1-663). The method in brief: as §1
The next test concerns the target T7, ELK4 (Homo sapiens, UniProt P28324-2 1-405).
T7 sequence: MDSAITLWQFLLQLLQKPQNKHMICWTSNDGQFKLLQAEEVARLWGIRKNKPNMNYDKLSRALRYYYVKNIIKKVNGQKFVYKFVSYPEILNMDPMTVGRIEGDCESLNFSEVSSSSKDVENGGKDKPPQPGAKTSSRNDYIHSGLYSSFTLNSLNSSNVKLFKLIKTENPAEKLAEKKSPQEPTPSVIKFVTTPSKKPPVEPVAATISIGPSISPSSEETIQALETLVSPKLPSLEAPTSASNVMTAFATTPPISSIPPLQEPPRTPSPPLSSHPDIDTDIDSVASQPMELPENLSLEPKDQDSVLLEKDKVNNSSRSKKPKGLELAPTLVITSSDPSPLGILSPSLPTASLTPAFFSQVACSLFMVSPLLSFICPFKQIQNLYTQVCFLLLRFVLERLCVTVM
The procedure, abridged:
as §1

A further test concerns the target ETV1 (Homo sapiens, UniProt P50549 1-477). The method in brief:
as §1

The target in a further test is T8, ERF (Homo sapiens, UniProt P50548 1-548).
T8 sequence: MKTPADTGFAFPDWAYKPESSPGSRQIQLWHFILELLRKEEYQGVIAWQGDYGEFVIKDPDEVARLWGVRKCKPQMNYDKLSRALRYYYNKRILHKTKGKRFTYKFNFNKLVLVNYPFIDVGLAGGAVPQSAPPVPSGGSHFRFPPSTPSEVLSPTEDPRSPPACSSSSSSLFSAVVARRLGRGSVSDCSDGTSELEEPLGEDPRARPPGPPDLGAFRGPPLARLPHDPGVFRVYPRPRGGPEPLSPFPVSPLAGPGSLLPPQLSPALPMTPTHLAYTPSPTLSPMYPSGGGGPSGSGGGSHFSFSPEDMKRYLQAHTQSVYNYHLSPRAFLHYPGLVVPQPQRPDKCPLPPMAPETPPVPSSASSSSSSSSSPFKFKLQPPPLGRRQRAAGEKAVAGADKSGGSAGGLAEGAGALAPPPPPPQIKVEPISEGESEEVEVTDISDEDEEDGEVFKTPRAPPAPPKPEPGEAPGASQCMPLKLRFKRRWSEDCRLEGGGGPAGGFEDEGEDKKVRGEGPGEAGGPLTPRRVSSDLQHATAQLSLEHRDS
The method in brief:
as §1

For another test, the target named is T9, ETV3L (Homo sapiens, UniProt Q6ZN32 1-361).
T9 sequence: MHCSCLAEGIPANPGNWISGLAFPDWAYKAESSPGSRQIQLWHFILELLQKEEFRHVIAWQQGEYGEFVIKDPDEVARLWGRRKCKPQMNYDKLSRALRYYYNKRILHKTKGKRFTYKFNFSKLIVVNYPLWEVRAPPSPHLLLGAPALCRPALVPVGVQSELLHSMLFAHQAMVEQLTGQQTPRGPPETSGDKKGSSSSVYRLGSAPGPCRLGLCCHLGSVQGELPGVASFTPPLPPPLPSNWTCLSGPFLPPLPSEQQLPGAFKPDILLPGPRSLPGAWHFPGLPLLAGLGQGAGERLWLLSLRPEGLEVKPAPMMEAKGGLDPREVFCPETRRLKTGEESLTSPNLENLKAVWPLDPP
The procedure, abridged: as §1

The target of another test is T10, SPDEF (Homo sapiens, UniProt O95238 1-335).
T10 sequence: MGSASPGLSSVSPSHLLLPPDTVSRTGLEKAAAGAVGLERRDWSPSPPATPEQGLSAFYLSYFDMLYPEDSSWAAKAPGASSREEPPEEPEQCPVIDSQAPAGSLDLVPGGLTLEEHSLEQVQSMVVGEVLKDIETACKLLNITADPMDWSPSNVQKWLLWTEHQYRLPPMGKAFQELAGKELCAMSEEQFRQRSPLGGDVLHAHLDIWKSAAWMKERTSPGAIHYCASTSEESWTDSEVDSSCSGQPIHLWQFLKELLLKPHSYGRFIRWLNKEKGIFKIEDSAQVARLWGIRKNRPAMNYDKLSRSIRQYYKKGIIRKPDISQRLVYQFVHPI
The method in brief:
as §1

The next test deals with T11, ETV7 (Homo sapiens, UniProt Q9Y603 1-341).
T11 sequence: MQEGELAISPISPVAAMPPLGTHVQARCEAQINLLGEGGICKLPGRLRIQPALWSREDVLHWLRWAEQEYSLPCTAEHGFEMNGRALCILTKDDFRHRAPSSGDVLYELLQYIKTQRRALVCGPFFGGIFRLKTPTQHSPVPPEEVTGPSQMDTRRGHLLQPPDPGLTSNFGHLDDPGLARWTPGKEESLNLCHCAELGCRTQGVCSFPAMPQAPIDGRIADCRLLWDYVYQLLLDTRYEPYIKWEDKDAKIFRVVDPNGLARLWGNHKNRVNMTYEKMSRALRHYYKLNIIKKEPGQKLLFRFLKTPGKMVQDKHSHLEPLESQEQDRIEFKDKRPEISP
The method in brief: as §1

The target in a further test is T12, ETV3 (Homo sapiens, UniProt P41162-2 1-143).
T12 sequence: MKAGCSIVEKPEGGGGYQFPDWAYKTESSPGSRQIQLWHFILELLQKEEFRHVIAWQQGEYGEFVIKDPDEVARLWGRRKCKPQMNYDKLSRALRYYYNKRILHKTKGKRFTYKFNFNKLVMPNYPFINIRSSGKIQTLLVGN
The method in brief:
as §1

The next test concerns the target ETV6 (Homo sapiens, UniProt P41212 1-452). The procedure, abridged:
as §1

Chain of ELF4 (Q99607 whole entry): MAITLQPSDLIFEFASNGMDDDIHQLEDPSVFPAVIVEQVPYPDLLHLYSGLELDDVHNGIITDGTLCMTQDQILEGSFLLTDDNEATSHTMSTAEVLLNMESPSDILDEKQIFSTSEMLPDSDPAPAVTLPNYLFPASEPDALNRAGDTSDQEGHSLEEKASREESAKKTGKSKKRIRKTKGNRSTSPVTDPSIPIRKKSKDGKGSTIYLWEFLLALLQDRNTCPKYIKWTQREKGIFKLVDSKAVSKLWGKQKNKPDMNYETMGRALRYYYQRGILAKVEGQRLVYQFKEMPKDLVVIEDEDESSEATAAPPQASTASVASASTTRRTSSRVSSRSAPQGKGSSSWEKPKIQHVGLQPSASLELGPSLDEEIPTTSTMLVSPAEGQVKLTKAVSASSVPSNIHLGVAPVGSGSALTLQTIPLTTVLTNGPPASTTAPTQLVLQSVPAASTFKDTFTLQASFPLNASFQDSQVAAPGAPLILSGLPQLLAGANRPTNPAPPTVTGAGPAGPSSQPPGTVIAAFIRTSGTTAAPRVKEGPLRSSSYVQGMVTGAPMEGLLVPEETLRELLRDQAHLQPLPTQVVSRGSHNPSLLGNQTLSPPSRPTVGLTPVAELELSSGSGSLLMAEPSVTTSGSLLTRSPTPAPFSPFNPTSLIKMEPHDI
Chain of ETV6 (P41212 whole entry): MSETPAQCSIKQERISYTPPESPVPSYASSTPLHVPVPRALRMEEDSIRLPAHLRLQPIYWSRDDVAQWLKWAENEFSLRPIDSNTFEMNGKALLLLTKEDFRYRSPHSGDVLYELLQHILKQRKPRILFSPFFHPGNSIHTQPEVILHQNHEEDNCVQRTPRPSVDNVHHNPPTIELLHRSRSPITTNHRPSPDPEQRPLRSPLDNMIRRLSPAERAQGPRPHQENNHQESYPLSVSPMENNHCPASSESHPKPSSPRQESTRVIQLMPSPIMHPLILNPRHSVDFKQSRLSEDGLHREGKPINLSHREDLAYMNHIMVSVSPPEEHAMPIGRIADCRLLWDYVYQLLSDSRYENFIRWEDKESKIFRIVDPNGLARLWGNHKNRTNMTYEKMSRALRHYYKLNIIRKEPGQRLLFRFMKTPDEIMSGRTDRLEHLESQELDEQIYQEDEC
Chain of SPIB (Q01892 whole entry): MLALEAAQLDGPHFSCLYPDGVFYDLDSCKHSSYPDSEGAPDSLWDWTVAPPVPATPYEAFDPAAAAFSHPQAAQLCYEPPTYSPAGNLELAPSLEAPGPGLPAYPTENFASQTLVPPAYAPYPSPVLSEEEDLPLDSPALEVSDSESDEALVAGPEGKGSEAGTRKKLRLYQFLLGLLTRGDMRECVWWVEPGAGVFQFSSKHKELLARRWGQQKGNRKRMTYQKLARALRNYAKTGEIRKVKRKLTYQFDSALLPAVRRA
Chain of ETV1 (P50549 whole entry): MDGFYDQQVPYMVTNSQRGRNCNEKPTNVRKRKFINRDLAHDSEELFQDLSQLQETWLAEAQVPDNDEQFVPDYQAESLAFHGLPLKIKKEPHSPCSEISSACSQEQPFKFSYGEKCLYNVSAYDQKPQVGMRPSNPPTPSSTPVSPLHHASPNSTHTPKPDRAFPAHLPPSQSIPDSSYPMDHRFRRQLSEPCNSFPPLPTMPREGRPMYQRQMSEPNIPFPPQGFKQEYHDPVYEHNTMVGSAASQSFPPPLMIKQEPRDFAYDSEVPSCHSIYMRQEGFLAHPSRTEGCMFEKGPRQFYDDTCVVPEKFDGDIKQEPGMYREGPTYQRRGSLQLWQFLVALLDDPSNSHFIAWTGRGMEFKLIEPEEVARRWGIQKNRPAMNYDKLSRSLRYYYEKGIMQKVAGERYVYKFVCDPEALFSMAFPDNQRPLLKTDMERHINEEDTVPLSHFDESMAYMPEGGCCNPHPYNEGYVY

For the sequence CTTAAG, the binding signal was 1.11 fold enrichment (6-mer frequency, TF over GST control) with ELK1; 1.13 fold enrichment (6-mer frequency, TF over GST control) with GABPA; 1.09 fold enrichment (6-mer frequency, TF over GST control) with ERG; 1.09 fold enrichment (6-mer frequency, TF over GST control) with ELF1; 1.1 fold enrichment (6-mer frequency, TF over GST control) with EHF; 1.11 fold enrichment (6-mer frequency, TF over GST control) in the test with SPIB. In addition, the binding signal with ELK3 was 1.03 fold enrichment (6-mer frequency, TF over GST control); with SPIC, 1.1 fold enrichment (6-mer frequency, TF over GST control); with ELF4, 1.07 fold enrichment (6-mer frequency, TF over GST control); with ELK4, 1.06 fold enrichment (6-mer frequency, TF over GST control); with ETV1, 1.1 fold enrichment (6-mer frequency, TF over GST control); with ERF, 1.07 fold enrichment (6-mer frequency, TF over GST control). Also, the binding signal is 1.08 fold enrichment (6-mer frequency, TF over GST control) in the test with ETV3L; 1.04 fold enrichment (6-mer frequency, TF over GST control) with SPDEF; 1.04 fold enrichment (6-mer frequency, TF over GST control) with ETV7; 1.13 fold enrichment (6-mer frequency, TF over GST control) with ETV3; 1.03 fold enrichment (6-mer frequency, TF over GST control) in the test with ETV6.
